Coupling enz – coupling enzyme interference in Giardia aldolase counter-screen; coupling enzyme system counterscreen, AmpLite Red fluorescence; activity change, negative = inhibition, % at 58.2 µM, hits read low; 0.67% of 290,000 active; AID 2472; in the data active = activity change below about -30%
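Activity here indicates interference with the coupling reaction, not aldolase inhibition. Compounds at 57.5 uM final met coupling enzymes for 10 min at RT; substrate and AmpLite Red detection followed, with a 525/598 nm fluorescence read after 20 min.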
TrxR1 substrate – is turned over as a substrate by rat TrxR1. purified TrxR1 substrate turnover, NADPH consumption readout. Potency, µM (highest dose often 114 µM). 0.01% of 390,000 active; also: nearly all actives have a fitted effect of over 50% in size
Target sequence (O89049 whole entry, looked up): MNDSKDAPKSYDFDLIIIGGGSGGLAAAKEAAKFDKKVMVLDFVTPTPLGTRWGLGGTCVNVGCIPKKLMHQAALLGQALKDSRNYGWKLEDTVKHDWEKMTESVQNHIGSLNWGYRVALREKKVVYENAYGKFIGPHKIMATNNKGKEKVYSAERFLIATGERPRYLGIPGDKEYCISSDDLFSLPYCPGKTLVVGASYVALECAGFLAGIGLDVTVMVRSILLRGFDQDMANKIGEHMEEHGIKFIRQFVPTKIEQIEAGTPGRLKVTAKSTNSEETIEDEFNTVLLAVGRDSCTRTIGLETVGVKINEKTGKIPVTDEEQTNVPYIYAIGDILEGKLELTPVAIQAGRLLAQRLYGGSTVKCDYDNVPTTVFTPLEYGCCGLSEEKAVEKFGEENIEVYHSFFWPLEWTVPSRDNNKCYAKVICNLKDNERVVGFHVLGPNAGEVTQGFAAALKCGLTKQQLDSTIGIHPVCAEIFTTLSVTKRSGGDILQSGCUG
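Rat TrxR1, dispensed at 90 nM, was prereduced with 400 uM NADPH (final) for 5 min at ~22 deg C, then incubated with compound 15 min before 400 uM selenite. A first-read NADPH fluorescence drop versus no-compound background flagged substrates.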
GALK inh – blocks human galactokinase activity; P51570; Purified GALK, Kinase-Glo residual ATP luminescence; Potency, µM (titrated, usually from 57.5 µM), hits mostly inhibitors; 0.007% of 270,000 active
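Quantitative HTS: GALK 5 nM, ATP 35 uM, galactose 100 uM, 1 h room temperature, then luciferase-based ATP detection.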
VP16 counter – counter-screen for ROR gamma inhibitors: Gal4-VP16 reporter; Drosophila S2 Gal4-VP16 UAS-luciferase, luminescence, 20 h; Potency, µM (doses to about 53.6 µM), most hits filed as inhibitors; 3.5% of 310,000 active; AID 2546;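 also: Gal4-VP16 expression switched on by copper sulfate through the metallothionein promoter; nearly all actives have a fitted effect of over 50% in size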
RORgamma inh – ROR gamma (mouse) transcription inhibition | Potency, µM (series often up to 53.6 µM), hits mostly inhibitors | 5.4% of 310,000 active | Drosophila S2 Gal4-RORgamma UAS-luciferase reporter, 20 h | AID 2551 | P51450; also: nearly all actives have a fitted effect of over 60% in size
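Stably transfected Drosophila Schneider cells are the test system, with ROR gamma fused to Gal4 and luciferase under UAS control; luminescence is read after 20 hr of 700 uM copper sulfate induction at ambient temperature.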
rTrxR1 inhibitor – rat TrxR1 inhibition. 1% of 390,000 active. recombinant rTrxR1, NADPH fluorescence consumption, selenite substrate. AID 588453. Potency, µM (series often up to 114 µM), hits mostly inhibitors. O89049; also: nearly all actives have a fitted effect of over 65% in size
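Rat TrxR1 (90 nM in the dispensed reagent) was pre-reduced with 400 uM NADPH for 5 min at room temperature, then incubated with compound for 15 min. After 400 uM selenite was added, NADPH fluorescence (Ex 340/Em 450 nm) was followed for 8 min.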
Each line names hits and unclear results; the compound was inactive in the other large screens; ! = a repeat was not active. Most compounds without a hit are left out; they make up all but 5.9% or so of the library. Unless noted, calls follow the shape of the dose curve; as a rule, active = well fitted curve in the direction sought with a large enough effect; inconclusive = small, poorly fitted or top-dose-only effect, or another doubt; inactive = no such curve, though single readings can be large; an effect the other way counts as inactive or inconclusive.

CCC(=O)Nc1ccc2c(c1)nc1n2CCN(C2CCCCC2)C1	none
CN(C)c1ccc(C(=O)NNC(=O)c2ccc(Cl)cc2)cc1	none
CCOC(=O)c1ccc(NC(=O)c2nc[nH]c2C(=O)N2CCN(c3ccccc3)CC2)cc1	VP16 counter inconclusive, RORgamma inh inconclusive
CSc1ccc(/C=N/N(C)S(=O)(=O)c2ccc(C)cc2)cc1	VP16 counter inconclusive
CC1CC(C)CN(C(=O)/C=C/c2ccc([N+](=O)[O-])s2)C1 (configuration not stated)	none
COc1ccc(OC)c(/C=C(\C)C(=O)c2c(C)cc(C)[nH]c2=O)c1	none (no result: Coupling enz, GALK inh, VP16 counter, RORgamma inh)
N#CC(c1ccccc1)c1ccc2c(C(F)(F)F)cc(C(F)(F)F)nc2n1 (configuration not stated)	VP16 counter inconclusive, RORgamma inh 11.2µM
CCOC(=O)c1nc(NNC(=O)c2ccc([N+](=O)[O-])cc2)sc1C	VP16 counter 6.31µM, RORgamma inh inconclusive
N#C/C(=C/c1ccc(N2CCOCC2)o1)c1ccc(Cl)cc1	Coupling enz -47, VP16 counter 10µM, RORgamma inh inconclusive, rTrxR1 inhibitor 3.2µM
COCCCNC(=S)N/N=C/c1ccc(N(C)C)cc1	VP16 counter 7.08µM, RORgamma inh 2.82µM
Clc1cccc(N/N=C/c2ccc(N3CCOCC3)cc2)c1	none (no result: GALK inh)
CCN(C(=O)COC(=O)/C=C/c1ccc(F)cc1)C1CCCCC1	none (no result: Coupling enz, GALK inh, VP16 counter, RORgamma inh)
Cc1cccnc1NC(=O)C1CCN(S(=O)(=O)c2ccc3c(c2)CCC(=O)N3)CC1	RORgamma inh inconclusive
Cc1cc(=O)cc2oc3cc(N)c(-c4c(C)cc(O)cc4O)c(C)c3nc1-2	Coupling enz -30 (no result: TrxR1 substrate, GALK inh, rTrxR1 inhibitor)
C=CCNC(=S)NNC(=O)COc1ccc2cc(Br)ccc2c1	VP16 counter inconclusive, RORgamma inh 3.2µM
Cc1ccc(S(=O)(=O)/N=C(\N)Nc2nc(C)c3cc(C)ccc3n2)cc1	none
N/C(=N\OC(=O)c1ccc(Cl)cc1)c1ccn[nH]1	VP16 counter inconclusive, RORgamma inh 14µM (no result: Coupling enz)
COc1ccc(C(=O)NNC2=Nc3cccc4cccc2c34)cc1	VP16 counter inconclusive, RORgamma inh 0.56µM
Cc1ccc(/C=N/NC(=O)C(C)Oc2cccc3ccccc23)o1 (configuration not stated)	VP16 counter inconclusive, RORgamma inh 16µM
CCOC(=O)N/N=C(\C)c1ccc(C)o1	none
COc1cccc(C(=O)Nc2c3c(nn2-c2ccc(C)cc2C)CS(=O)(=O)C3)c1OC	none (no result: Coupling enz, GALK inh, VP16 counter, RORgamma inh)
CC(=O)N1CCc2c(sc3nc(SCC(C)C)n(-c4ccc(F)c(Cl)c4)c(=O)c23)C1	none (no result: Coupling enz, GALK inh, VP16 counter, RORgamma inh)
CC(=O)Nc1ccc(C)cc1-c1nc2ccccc2n(CC(=O)c2ccc(C)c(C)c2)c1=O	none (no result: Coupling enz, GALK inh, VP16 counter, RORgamma inh)
Cc1ccc(C2=NN(C3=NN=C(N)Cc4ncnn43)C(O)(C(F)(F)F)C2)cc1 (configuration not stated)	VP16 counter inconclusive, RORgamma inh 8.9µM
S=C(NCCC1=CCCCC1)NCc1ccco1	VP16 counter inconclusive, RORgamma inh 7.1µM
COc1ccc(C(=O)/C=C/c2cn(CC(O)CN3CCN(C)CC3)c3ccccc23)cc1OC (configuration not stated)	none
O=C(Nc1nc2n(n1)C(c1ccc(F)cc1)C=C(c1ccc(Cl)cc1)N2)c1ccco1 (configuration not stated)	none (no result: Coupling enz, GALK inh, VP16 counter, RORgamma inh)
C=CCN1C(=O)NC(c2ccc(OC)cc2)(C(F)(F)F)S/C1=C(\C#N)c1nnc(N2CCOCC2)n1-c1ccccc1 (configuration not stated)	VP16 counter 13µM, RORgamma inh 4.5µM
Nc1ccc(NC(=O)c2ccc(C(=O)Nc3ccc(N)cc3)cc2)cc1	none
Cc1ccc(CNC(=O)[C@H](C)[C@@H]2C[C@@]2(C)[C@@H](NC(=O)OCc2ccccc2)c2ccccc2)c(F)c1F	none (no result: TrxR1 substrate, GALK inh, rTrxR1 inhibitor)
COc1ccc(C(=O)c2ccc(OC)c(Br)c2)cc1Br	VP16 counter inconclusive, rTrxR1 inhibitor 39.8µM (no result: GALK inh)
C=CCn1c2ccccc2c2n[nH]c(=S)nc21	VP16 counter 3.55µM, RORgamma inh 2.51µM
Cc1cc(-c2nnc(-c3ccccc3)c(-c3ccccc3)n2)c(C)o1	rTrxR1 inhibitor 31.6µM
N#CC1=C(N)SC(N)=C(C#N)C1Cc1ccccc1	rTrxR1 inhibitor inconclusive
Clc1ccc2nc(-c3ccc4c(c3)OCO4)cn2c1	VP16 counter 8.91µM, RORgamma inh 5.01µM
C/C(CC(=O)NC1CCCCC1)=N\NC(=O)c1ccc(Br)cc1	VP16 counter 11.2µM, RORgamma inh 12.6µM
Oc1ccccc1/C=N/Nc1cc(N2CCCC2)nc(N2CCCC2)n1	VP16 counter inconclusive, RORgamma inh 11.2µM
COC(=O)c1ccc2c(=O)n(-c3ccc(OC)cc3)c(=S)[nH]c2c1	VP16 counter 5.6µM, RORgamma inh 2.8µM
COc1ccccc1C1NC(c2ccccc2OC)C(C)C(=O)C1C (configuration not stated)	none
O=C(CCc1ccccc1)N1CCCC1	none
Cc1oc2ncnc(N3CCOCC3)c2c1C(=O)NCc1ccc(Cl)cc1	none (no result: Coupling enz, GALK inh, VP16 counter, RORgamma inh)
CNCCCC12CCC(c3ccccc31)c1ccccc12	VP16 counter inconclusive, RORgamma inh 10µM!, rTrxR1 inhibitor inconclusive
Cn1cccc1/C=N/n1c(-c2ccco2)n[nH]c1=S	RORgamma inh 11µM, rTrxR1 inhibitor inconclusive
CC(=O)Nc1nc2cc3c(cc2s1)OCO3	none
CCCOCc1cc(CN2CCN(c3ccccc3OC)CC2)c(O)c2ncccc12	none (no result: Coupling enz, GALK inh, VP16 counter, RORgamma inh)
C/C(=N/NC(=O)c1ccc(O)cc1)c1cccc([N+](=O)[O-])c1	VP16 counter 13µM, RORgamma inh 3.2µM
N/C(Cc1ccc(Cl)cc1Cl)=N\OC(=O)c1ccccc1	RORgamma inh 12.6µM
Cc1ccc(NCc2nnc(SCC(=O)c3ccccc3)o2)c(C)c1	none
O=C(CCC(=O)N1CCOCC1)NCCc1ccc(Cl)cc1Cl	RORgamma inh 6.3µM
Cc1ccc2c(CN3CCCc4ccccc43)cc(=O)oc2c1C	Coupling enz -53, rTrxR1 inhibitor inconclusive
Cc1[nH]n(C2=NCCS2)c(=O)c1N=Nc1cccc(C(F)(F)F)c1	VP16 counter 0.631µM, RORgamma inh 0.282µM
Cc1nn(C(C)(C)C)c(NC(=O)c2ccccc2)c1C#N	none
CCn1c(SCC(=O)Nc2nccs2)nnc1-c1ccc(S(=O)(=O)N2CCCCCC2)cc1	none
CCCc1ncc(C(O)(c2ccccc2)c2ccccc2)n1C	RORgamma inh 14µM
CCCC(C(=O)Nc1ccc(S(=O)(=O)Nc2nccs2)cc1)c1ccccc1 (configuration not stated)	none (no result: Coupling enz, GALK inh, VP16 counter, RORgamma inh)
CC(=O)OC(/C(O)=C(\C#N)c1nc2ccccc2[nH]1)c1ccccc1 (configuration not stated)	VP16 counter inconclusive, RORgamma inh 14µM
O=C1CN(S(=O)(=O)c2cc(Cl)ccc2Cl)c2ccccc2N1	none
CCCOc1ccc(N)cc1N	Coupling enz -66.0, VP16 counter inconclusive, RORgamma inh 4.47µM, rTrxR1 inhibitor inconclusive

Screens: PubChem, National Center for Advancing Translational Sciences (NCATS)
